NADH enzymes = inhibition of NAD/NADH coupling enzymes, library profiling; coupled PK/LDH NADH assays, four targets; IC50, µM (doses to about 10 µM); 65,000 compounds, 0.02% hits;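 active = single-dose screening hits from any of four coupled enzyme assays that gave an IC50 when retested across doses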;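 note: the DPM-DC format reads NADH fluorescence rather than 340 nm absorbance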
MK inhibit = S. pneumoniae mevalonate kinase inhibition. purified MK, PK/LDH-coupled NADH absorbance 340 nm. AID 555. 65,000 compounds, 0.48% hits. inhibition, % at 10 µM;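 active = ranked among the strongest by inhibition in the single 10 µM screen, a fixed top-ranked set picked for dose follow-up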
Spn DPM-DC inh = blocks S. pneumoniae diphosphomevalonate decarboxylase; purified DPM-DC, PK/LDH coupled NADH fluorescence; calls only at 10 µM; 65,000 compounds, 0.49% hits; AID 556;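 active = the 320 compounds with the highest percent inhibition in the single-dose primary screen, excluding strongly autofluorescent ones, cut at about 32% in these data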;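 note: kinetic rate of NADH fluorescence loss reporting ADP formed by the decarboxylase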
Autofluor 339 = intrinsic fluorescence of library compounds, ex339/em460 – biochemical, MLSMR library, data from DPM-DC assay, artefact control, profiling panel. fluorescence fold increase at 10 µM. 65,000 compounds, 5.5% hits. compound autofluorescence, ex339/em460 nm, NADH buffer; hits give high values; 1 = no-compound wells, NADH background;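 active = at 10 µM, mean starting fluorescence two-fold or more over control wells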;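 note: signal is the first read of a kinetic run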
PMK inhibit = blocks S. pneumoniae phosphomevalonate kinase. purified PMK, PK/LDH-coupled NADH absorbance 340 nm. inhibition, % at 10 µM. 65,000 compounds, 0.49% hits;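 active = top-ranked compounds by inhibition in the single 10 µM screen, taking a fixed number of the strongest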
Abs 340nm = absorbance at 340 nm; compound absorbance at 340 nm, fold over control; fold change at 10 µM; 65,000 tested, under 10 active; AID 708;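 active = at 10 µM dose, initial 340 nm absorbance at least 2 fold that of control wells; inactive = change under 2 fold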;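 note: initial absorbance extrapolated from kinetic A340 decline of NADH oxidation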
Numbers stand for hits; i = inactive; nt = no result shown; + = active, no number. An excerpt weighted towards active compounds, which were near 6.5% of everything screened.

SMILES	NADH enzymes	MK inhibit	Spn DPM-DC inh	Autofluor 339	PMK inhibit	Abs 340nm
CCCn1c(=NC(C)=O)c(C#N)cc2c(=O)n3cccc(C)c3nc21	i	i	nt	2.9	i	i
CC12CCC(=O)N1c1c(sc3nc(N4CCOCC4)c4c(c13)CCCC4)C(=O)N2 (stereo unspecified)	i	i	nt	2.35	i	i
N#CC1=C(N)N2C(=C(C#N)C13CCCCC3)SC1CCCCC12O (stereo unspecified)	i	i	i	i	i	i
CN(CCc1ccccn1)C(=O)Nc1ccc(F)cc1	i	i	i	i	i	i
CC(=O)Nc1cccc(NC(=O)CSc2nnnn2Cc2ccccc2)c1	i	nt	+	i	i	i
c1ccc2nc3c(nc2c1)c1ccccc1n3CCN1CCOCC1	i	i	i	i	i	i
COc1ccc2nc(NC(=O)C3CCCN(S(=O)(=O)c4cccc5nsnc45)C3)sc2c1 (stereo unspecified)	i	i	i	i	i	i
CCCn1c(CCC(=O)O)ccc1-c1ccc(OC)cc1	i	i	nt	3.5	i	i
COc1ccc2[nH]c(=O)c(CN(Cc3ccco3)Cc3nnnn3Cc3ccccc3)cc2c1	i	i	i	2.3	i	i
O=C(O)c1cc(NCc2ccc3c(c2)OCO3)ccc1N1CCOCC1	i	i	i	2.5	i	i
c1ccc2c(c1)nc(NCC1CCCO1)c1nnnn12 (stereo unspecified)	i	i	nt	2.11	i	i
Cc1ccc(-c2ccc(CCC(=O)O)n2NC(=O)c2ccco2)cc1	i	i	i	i	i	i
COc1ccc(C(=O)Nc2ccccc2C(=O)NC(C(=O)NCc2ccco2)C(C)C)cc1 (stereo unspecified)	i	i	i	i	28	i
O=c1[nH]c(-c2ccccn2)nc2ccccc12	i	i	i	i	i	i
N#Cc1nc(-c2ccc(F)cc2)oc1NCCN1CCOCC1	i	i	nt	2.1	i	i
COCCn1c(=S)[nH]c2ccc(N(C)C)cc2c1=O	i	i	i	3.81	i	i
Cc1nn(-c2ccccc2)c2sc(C(=O)OCN3C(=O)c4ccccc4C3=O)cc12	i	i	i	i	i	i
CN(C)S(=O)(=O)Nc1ccccc1C(N)=O	i	i	nt	2.92	i	i
O=C(CSc1nc(-c2cccs2)cc(C(F)(F)F)n1)NCc1ccco1	i	i	i	i	i	i
COc1ccccc1CNc1ccc(N2CCOCC2)c(C(=O)O)c1	i	i	i	2.2	i	i
Cc1ccccc1Cn1c(=N)n(CC(=O)c2ccco2)c2ccccc21	i	i	i	i	i	i
Cc1cc(C)n2nc(NCc3ccccc3)nc2n1	i	i	nt	3.6	i	i
CN1CCN(C(=O)c2cc3c(s2)-c2ccccc2S(=O)(=O)C3)CC1	i	i	i	i	i	i
CNc1nc(NC)nc(-n2c(C(F)(F)F)nc3ccccc32)n1	i	i	i	i	i	i
CCCCn1nnnc1NCc1cccc(OC)c1OC	i	i	i	i	i	i
SMILES	NADH enzymes	MK inhibit	Spn DPM-DC inh	Autofluor 339	PMK inhibit	Abs 340nm
COc1ccc(N=c2oc3c(OC)cccc3cc2C(=O)NCc2ccco2)c(OC)c1	i	i	i	i	i	i
O=C(OCC(=O)N1CCN(C(=O)c2ccco2)CC1)c1cc(-c2ccccc2)nc2ccccc12	i	i	i	i	i	i
Clc1cccc(-c2ccc(/C=N/n3cnnc3)o2)c1	3716µM	i	+	i	i	i
CCOC(=O)C(CCc1nnc(N)s1)C(=O)OCC	i	i	i	i	30.0	i
CCN1CCCC1Cn1cnc2c([nH]c3ccc(C)cc32)c1=O (stereo unspecified)	i	i	nt	2.32	i	i
COc1ccc2[nH]c(=O)c(CN(CCc3ccccc3)Cc3nnnn3CC3CCCO3)cc2c1 (stereo unspecified)	i	i	i	2.52	i	i
Cc1nc2oc3ccccc3c(=O)c2c(=O)n1Cc1ccccc1	i	i	i	i	i	i
O=C(c1cc2ccccn2n1)N1CCN(c2ccccn2)CC1	i	i	i	i	i	i
Cc1cccc(N=c2oc3cc(O)ccc3cc2C(N)=O)c1	i	i	i	3.7	i	i
CCCc1cc(N2CCCC2)n2nc(C)c(-c3ccccc3)c2n1	i	i	i	2.88	i	i
Cc1nn(C)c(C)c1S(=O)(=O)N1CCC(C(=O)NCC2COc3ccccc3O2)CC1 (stereo unspecified)	i	i	i	i	i	i
Cn1c(=O)oc2cc(S(=O)(=O)Nc3ccc4c(c3)OCO4)ccc21	i	i	i	i	i	i
COc1ccc2cc3cc(C(=O)Nc4ccc5c(c4)OCCO5)oc3nc2c1	i	i	i	2.1	i	i
CC(Sc1cccc(C(F)(F)F)c1)C(=O)NC(N)=O (stereo unspecified)	i	i	i	i	i	i
COc1ccccc1N(C(=O)c1snc(C(N)=O)c1N)C(C(=O)NCCC(C)C)c1ccco1 (stereo unspecified)	i	i	i	2.47	i	i
CC1Cc2ccccc2N1C(=O)c1cc2c(=O)n3ccccc3nc2n1C (stereo unspecified)	i	i	i	i	i	i
CC(=O)NCCn1c(SCc2ccccc2F)nc2ccccc2c1=O	i	i	i	i	i	i
O=C(Nc1ccc(F)cc1)C1CCCCC1	i	i	i	i	i	i
O=C(CSc1ncn[nH]1)NCCCc1ccccc1	i	i	i	i	i	i
CCOc1ccc2[nH]c(=O)c(CN(Cc3ccco3)Cc3nnnn3Cc3ccccc3)cc2c1	i	i	i	2	i	i
Fc1ccc(-c2nn3c(C4COc5ccccc5O4)nnc3s2)cc1 (stereo unspecified)	i	i	i	i	i	i
CCCOC(=O)C1=C(C)NC2=C(C(=O)CCC2)C1c1cccs1 (stereo unspecified)	i	i	i	i	i	i
O=C(c1ccco1)N1CCN(S(=O)(=O)c2ccc(F)cc2)CC1	i	i	i	i	i	i
CC(=O)Nc1nonc1-c1nc2ccccc2n1CCC(C)C	i	i	i	i	i	i
CCOc1cc(S(=O)(=O)NCC2OCCc3ccccc32)c(OCC)cc1-n1cnnn1 (stereo unspecified)	i	i	nt	3.9	i	i
SMILES	NADH enzymes	MK inhibit	Spn DPM-DC inh	Autofluor 339	PMK inhibit	Abs 340nm
Cc1cc(C)cc(NC(=O)C2CCN(S(=O)(=O)c3c(C)n[nH]c3C)CC2)c1	i	i	i	i	i	i
COc1ccccc1-c1nc(C#N)c(N2CCc3ccccc3C2)o1	i	i	nt	3.91	i	i
Cc1c(O)ccc2c3c(c(=O)oc12)CCCC3	i	i	nt	3.9	i	i
COc1ccc(-c2cc(C(F)(F)F)n3ncc(C(=O)NCc4ccco4)c3n2)cc1	i	i	nt	2.2	i	i
CCc1ccccc1NC(=O)CN(c1cccc(OC)c1)S(C)(=O)=O	i	i	i	i	i	i
COc1cc2[nH]c(=S)n(NC(=O)CC(C)C)c(=O)c2cc1OC	i	i	i	i	i	i
CCCCC(=O)Nc1nn(C)c2nc3c(C)cccc3cc12	i	i	i	2.4	i	i
COC(=O)c1c(C(=O)OC)c2cc(C)ccn2c1Cl	i	i	nt	3.4	i	i
COc1ccccc1NC(=O)Nn1cnnc1	i	i	i	i	i	i
COc1ccc2cc(C#N)c(SCC(=O)N3CCCC3)nc2c1	i	i	i	i	i	i

Screening data from PubChem BioAssay.
